Screening results as filed in PubChem BioAssay.
MITF TRPM1 inh: inhibitors of MITF-dependent TRPM1 promoter reporter, primary screen, cell-based, SK-MEL-5, single point, luciferase; inhibition, % at 12.5 µM; 0.83% of 330,000 active; SK-MEL-5 TRPM1 promoter luciferase, 24 h; AID 488899, 2010;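 active means mean inhibition across replicates of 60% or more, whatever share of single replicates reaches that level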
CF NFkB block: inhibitors of PAF-induced NF-kB signaling, primary screen, cell-based, GFP fluorescence, uHTS; KKLEB NF-kB-GFP reporter, GFP fluorescence overnight; inhibition, % at 5 µM; AID 588850, 2011; 0.86% of 360,000 active;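 active means at least 50% inhibition at 5 µM, scaled per plate between neutral and stimulator controls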;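 further: PAF is a Pseudomonas aeruginosa culture filtrate used as stimulus; plate controls were PAF-stimulated DMSO wells for no effect and unstimulated DMSO wells for full effect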
Shn3 3UTR inh: reduction of Shn3 3'UTR firefly luciferase signal, primary screen, Schnurri-3 inhibitor project, cell-based, Clone20 osteoblasts, set 2; Clone20 osteoblast Shn3 3'UTR firefly luciferase, 24 h; inhibition, % at 12.5 µM; 0.52% of 360,000 active; AID 588674, 2011;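 active means mean inhibition of at least 75% with every replicate also reaching 75%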;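 further: 0% = median of neutral control wells and 100% = pilot-screen positive control compound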
KKLEB cytotox: cytotoxicity in KKLEB CF airway cells, primary screen, cytotoxicity control for CF NF-kB inhibitor project, cell-based, uHTS, fluorescence assay plates; KKLEB CF airway cells viability, ATPlite luminescence, overnight; hits give low values; cells stimulated with P. aeruginosa culture filtrate; activity change (cytotoxicity), % at 5 µM; 0.36% of 360,000 active; AID 602141, 2011;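 active means corrected activity change at or below -50% at 5 µM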
Peg3 promoter: Peg3 promoter-driven luciferase inhibitors, primary screen, cell-based, HeLa, luciferase luminescence; HeLa PEG-Prom luciferase reporter, overnight; inhibition, % at 20 µM; 1.7% of 360,000 active;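 active means inhibition of at least 50% at 20 µM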
HIF-2a inh: HIF-2a reporter inhibitors, primary screen, luminescence, 786-0 RCC cells | 0.72% of 360,000 active | inhibition, % at 18.8 µM | 786-0 RCC cells HIF-2a reporter, luciferase luminescence, overnight | AID 624352, 2012;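 active means inhibition of the luminescence signal of 40% or more relative to plate controls, in a single-dose primary screen at 18.75 µM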
CF NFkB inh conf: inhibitors of PAF-induced NF-kB signaling, retest, confirmation, cell-based, GFP fluorescence, single concentration. AID 602472, 2012. inhibition, % at 5 µM. 64% of 1,300 active. shares compounds with CF NFkB block. KKLEB CF airway cells, overnight; in the data active means inhibition above about 40%;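 further: stimulus PAF is a Pseudomonas aeruginosa filtrate and not platelet activating factor; plate controls were DMSO wells with stimulus for no effect and unstimulated DMSO wells for full effect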
The depositor's hits bear a star; . = not tested or not shown. Shown are actives, neighbours in structure and some others; about 2.8% of the full set was active somewhere.

SMILES	MITF TRPM1 inh	CF NFkB block	Shn3 3UTR inh	KKLEB cytotox	Peg3 promoter	HIF-2a inh	CF NFkB inh conf
Cc1ccc(CNc2ncnc3ccc(-c4ccc(CO)o4)cc23)o1	.	53*	26	-34	28	34	81*
CN(C)c1ccc(-c2nn3c(-c4ccccc4Cl)nnc3s2)cc1	28	54*	3	-35	9	-17	68*
Cc1c(Cl)ccc2c(C(=O)NCCCn3nccc3C)cc(-c3ccccn3)nc12	7	-38	3	18	13	-3	.
Cc1nc2c(O)c3c(c(O)c2nc1C)C1C=CC3CC1	63*	83*	97*	-34	93*	-4	85*
O=C1[C@H](Cc2ccccc2)NCCCC[C@H](c2ccc(Cl)cc2)N1Cc1ccccc1	1	59*	5	-38	32	16	39
Cc1ccc(NC(=O)/C=C/c2ccco2)nc1	5	65*	-6	-38	-132	-151	73*
Cc1cccc2cc(C(c3nnnn3Cc3ccccc3)N3CCN(C)CC3)c(=O)[nH]c12 (stereo not drawn)	0	-7	-11	-15	4	4	.
O=C(Cc1ccc(Cl)cc1)NCCc1c[nH]c2ccccc12	6	14	1	-5	5	1	.
Oc1ccc(COCc2ccccc2)c2cccnc12	23	-3	51	-4	-56	-38	.
COCCCn1c(=O)c2ccccc2n2c(=S)[nH]nc12	-4	-15	-21	2	15	21	.
O=C(NCCc1c[nH]c2ccccc12)C(=O)NCC(c1ccco1)N1CCN(c2ccc(F)cc2)CC1 (stereo not drawn)	13	51*	18	-48	26	21	-17
Cc1ccc(CCCNC(=O)C2CCC(=O)N(Cc3cccc(F)c3)C2)cc1 (stereo not drawn)	-6	16	-3	-11	-23	-35	.
COc1ccc(CNC(=S)NC(C)CCc2ccccc2)cc1 (stereo not drawn)	5	14	-8	-6	13	6	.
O=C(Nc1ccc2c(c1)OCO2)c1cc(-c2ccc(O)cc2)on1	-73	52*	-5	-41	-165	-205	3
CC(=O)c1ccc(Sc2nnnn2-c2ccccc2)c([N+](=O)[O-])c1	63*	76*	21	-32	38	13	28
O=C(C1CCC(=O)N(C2CC2)C1)N1CCN(c2cccc(Cl)c2)CC1 (stereo not drawn)	4	14	-11	-9	7	10	.
Cc1ccc(C(=O)c2cc([N+](=O)[O-])ccc2N2CCCCC2)c(C)c1	31	63*	34	-50	17	30	83*
Cc1ccc2nc(NCC(=O)O)nc(-c3ccccc3)c2c1	5	28	25	-10	1	28	.
COc1ccc(CNC(=O)c2ccccc2SCC(=O)NCc2ccco2)cc1	1	10	-5	-5	4	-3	.
Cc1[nH]nc2ncc(C(=O)c3ccccc3O)cc12	-1	86*	66	-13	26	10	94*
S=C1SCN(Cc2ccccc2)CN1Cc1ccccc1	5	26	-11	-26	16	0	.
CC(=O)Nc1nc(C)c(-c2csc(Nc3cccc(C(C)=O)c3)n2)s1	65*	81*	86*	-44	49	-10	82*
Cc1n[nH]c(C)c1CCc1nc2c3ccccc3nc(SCC(=O)Nc3ccccc3F)n2n1	42	13	72	-10	20	18	.
COc1cccc2c(SCC(=O)N/N=C/c3ccccc3)cc(C)nc12	17	54*	9	-29	27	31	61*
CCC1=Nc2cc(C(=O)NCc3ccco3)ccc2Sc2ccc(C)cc21	42	52*	13	-28	4	35	80*
SMILES	MITF TRPM1 inh	CF NFkB block	Shn3 3UTR inh	KKLEB cytotox	Peg3 promoter	HIF-2a inh	CF NFkB inh conf
Brc1cccc(CSc2nnc(-c3ccncc3)o2)c1	4	59*	16	10	-3	-9	69*
COc1cc(/C=N/NC(=O)Nc2cccc3nsnc23)cc(OC)c1OC	-30	64*	7	-25	22	9	77*
COc1ccccc1/C=C1\SC(=S)N(CC(=O)NC2CCS(=O)(=O)C2)C1=O (stereo not drawn)	-7	-26	2	-2	-7	6	.
COc1ccc(CN(CCC(c2ccc(F)cc2)C2CCOC(C)(C)C2)C(=O)c2ccco2)cc1 (stereo not drawn)	10	74*	8	-15	51*	2	49*
COc1cc(C(=O)OC(C)c2ccc(F)cc2)ccc1OCC(=O)N1CCOCC1 (stereo not drawn)	-6	10	9	-12	11	6	.
CC1=Nc2ccccc2/C1=C/c1c(C)[nH]c2ccccc12	49	53*	18	-22	91*	25	-60
O=C(c1ccccc1)C1OC1C(=O)c1ccccc1 (stereo not drawn)	36	56*	-12	-12	-18	-55	54*
C/C(=C\[C@@H](NP(=O)(c1ccccc1)c1ccccc1)c1ccccc1)CO[Si](c1ccccc1)(c1ccccc1)C(C)(C)C	17	54*	8	-33	17	3	31
COc1ccc(/C=N/N=C/c2ccc(OC)c(OC)c2)cc1OC	-3	-7	-1	2	9	1	.
CC(C)[C@H](CO)Nc1nc(NCc2ccc(S(N)(=O)=O)cc2)c2ncn(C(C)C)c2n1	19	71*	-6	-16	21	24	104*
C=C(CCC(=O)c1ccccc1)C(=O)c1ccccc1	2	80*	69	-40	63*	-50	-63
CCc1nnc(NC(=O)c2ccc(S(=O)(=O)N3CCc4ccccc4C3)cc2)s1	-3	-11	-18	-5	4	-2	.
CC(=O)Cn1cnc2c(cnn2-c2ccc(C)c(C)c2)c1=O	-80	3	-38	0	-242	-251	.
O=C(c1ccc(-c2ccc([N+](=O)[O-])cc2)o1)N1CCCC(C(F)(F)F)C1 (stereo not drawn)	-57	-2	-50	-6	-132	-128	.
c1ccc2oc(-c3ccn[nH]3)cc2c1	-50	0	-48	4	-232	-249	.
